HP1b chromo inh: HTS for Inhibitors of HP1-beta Chromodomain Interactions with Methylated Histone Tails; AlphaScreen HP1-beta / biotin-H3K9me3 peptide binding; Potency, µM (top dose mostly 114 µM), for inactives: at the highest dose activity change, negative = inhibition, hits mostly inhibitors; 390,000 compounds, 0.56% hits; Chromobox protein homolog 1 (Homo sapiens), P83916; AID 540317, 2011; note: nearly all actives have a fitted effect of over 70% in size
Target sequence (P83916 whole entry, looked up): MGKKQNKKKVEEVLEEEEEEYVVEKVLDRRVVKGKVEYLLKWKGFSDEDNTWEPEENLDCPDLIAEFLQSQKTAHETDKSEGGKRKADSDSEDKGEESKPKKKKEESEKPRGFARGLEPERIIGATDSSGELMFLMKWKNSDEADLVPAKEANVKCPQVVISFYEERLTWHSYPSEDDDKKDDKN
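HP1-beta protein (50 nM final) preincubated 30 min at room temperature with biotinylated H3(1-18)K9me3 peptide (50 nM) in PBS pH 7.4, 0.01% Tween-20, then compound added for 30 min. AlphaScreen streptavidin donor/nickel chelate acceptor beads (10 ug/mL final), 30 min dark, luminescence read.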
BAZ2B inh: qHTS Assay for Inhibitors of BAZ2B. 360,000 compounds, 4.4% hits. AID 504333, 2011. Potency, µM (highest dose often 114 µM), without a hit: at the top dose activity change, negative = inhibition, actives largely listed as inhibitors. AlphaScreen BAZ2B-H3K14Ac peptide displacement. Bromodomain adjacent to zinc finger domain protein 2B (Homo sapiens), Q9UIF8; note: % is set by controls: 0 for no effect and ±100 for the full control effect; nearly all actives have a fitted effect of over 60% in size
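BAZ2B (50 nM) with biotin-H3(5-23)K14Ac peptide (50 nM) in PBS pH 7.4, 0.01% Tween-20, preformed 30 min, then compound 30 min at room temperature; top concentration 110uM. AlphaScreen streptavidin donor/nickel chelate acceptor beads (10 ug/mL final), 20 min dark, signal read.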
G9a block: qHTS Assay for Inhibitors of Histone Lysine Methyltransferase G9a; G9a H3K9 monomethylation, AlphaScreen, 2 h; Potency, µM (series often up to 102 µM), inactives show at the highest dose activity, negative = inhibition, actives largely listed as inhibitors; AID 504332, 2011; 350,000 compounds, 8.8% hits; note: % is set by controls: 0 for no effect and ±100 for the full control effect; nearly all actives have a fitted effect of over 75% in size
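Quantitative HTS format: methyltransferase activity on a biotin-tagged H3K9 peptide is measured by AlphaScreen, using a rabbit anti-monomethyl-H3K9 antibody with streptavidin donor and anti-IgG acceptor beads. Final levels are 20 nM enzyme, 500 nM peptide, 20 uM SAM; 2 h RT.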
JMJD2A Tudor: qHTS Assay for Inhibitors of JMJD2A-Tudor Domain | AlphaScreen JMJD2A-Tudor / H3K4me3 peptide binding | Potency, µM (titrated, usually from 114 µM), without a hit: top-dose activity change, negative = inhibition, most hits filed as inhibitors | 390,000 compounds, 4.4% hits | AID 504339, 2011; note: % is set by controls: 0 for no effect and ±100 for the full control effect; nearly all actives have a fitted effect of over 50% in size
L3MBTL1 block: qHTS Assay for the Inhibitors of L3MBTL1; Lethal(3)malignant brain tumor-like protein 1 (Homo sapiens), Q9Y468; Potency, µM (top dose mostly 57.1 µM), for inactives: top-dose activity, negative = inhibition, actives largely listed as inhibitors; 230,000 compounds, 0.66% hits; AlphaScreen L3MBTL1–H3K9me1 peptide binding; note: % is set by controls: 0 for no effect and ±100 for the full control effect; nearly all actives have a fitted effect of over 60% in size
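L3MBTL1 (50 nM) pre-complexed 30 min with biotinylated H3(1-15)K9me1 peptide (75 nM), then compounds added for 30 min at room temperature; AlphaScreen streptavidin donor/nickel chelate acceptor beads (10 ug/mL final) read after 30 min dark incubation.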
Sfp inh: qHTS Assay for Inhibitors of Bacillus subtilis Sfp phosphopantetheinyl transferase (PPTase). Biochemical Sfp PPTase activity, qHTS. Potency, µM, for the others: largest response in the series, negative = inhibition, hits mostly inhibitors. AID 1490, 2009. 4'-phosphopantetheinyl transferase ffp (Bacillus subtilis), Q9F4F7. 310,000 compounds, 3.5% hits;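 note: the enzyme is Sfp with the accession as filed and its product quenches rhodamine fluorescence; 0% = enzyme reaction without inhibitor and -100% = no enzyme wells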
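With Hepes-Na pH 7.6 buffer containing 10 mM MgCl2, Sfp (15 nM) modified BHQ-2-YbbR (12.5 uM) using rhodamine-CoA (5 uM). Two reads 30 minutes apart at 525/598 nm yielded each well's rate.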
An asterisk follows results filed as active; u = inconclusive; x = not tested or not shown; [ ] = remark or other dose. Shown are actives, neighbours in structure and some others; about 12% of the full set was active somewhere. Calls come from the whole dose curve; as a rule, active = well fitted curve in the direction sought with a large enough effect; inconclusive = small, poorly fitted or top-dose-only effect, or another doubt; inactive = no such curve, though single readings can be large; an effect the other way counts as inactive or inconclusive. Potency is the fitted concentration of half-maximal effect.

SMILES	HP1b chromo inh	BAZ2B inh	G9a block	JMJD2A Tudor	L3MBTL1 block	Sfp inh
COc1cccc(C2C(C(=O)c3cccs3)=C(O)C(=O)N2c2cc(C)on2)c1 (stereo not given)	30%	u	u	-4%	4%	9%
O=S(=O)(c1ccc(Cl)c(NC(=S)N/N=C/c2c(F)cccc2F)c1)N1CCOCC1	-13%	8%	-4%	-31%	3%	6%
COc1ccccc1-c1cc(C(=O)NCCN2CCOCC2)no1	8%	0%	-30%	-8%	-1%	16%
Cc1ccccc1S(=O)(=O)Cc1ccc(C(=O)NC2CC2)o1	-22%	0%	21%	50µM*	x	3%
CN(Cc1ccccc1)C(=O)COC(=O)c1ccc[nH]c1=O	23%	x	x	22µM*	9%	x
CN[C@@H]1[C@H](O[C@H]2[C@H](O[C@H]3[C@H](O)[C@@H](O)[C@H](N=C(N)N)[C@@H](O)[C@@H]3N=C(N)N)O[C@@H](C)[C@]2(O)C=O)O[C@@H](CO)[C@H](O)[C@H]1O	x	x	18µM*	x	x	12%
COc1ccc(/C=N/NC(=S)Nc2c(C)n(C)n(-c3ccccc3)c2=O)cc1OC	23%	-3%	x	-6%	8%	45µM*
COc1cc(-c2cc(C(=O)Nc3cccc(C(C)=O)c3)c3ccccc3n2)cc(OC)c1OC	38%	-11%	-1%	-15%	x	8%
O=C1c2ccccc2C(=O)N1c1ncccc1O	x	x	x	-19%	x	x
Oc1ccccc1/C=N/Nc1nccnc1Cl	33%	35µM*	-6%[12.7 µM]	u	x	10%
COc1ccc(-c2c3c(nc4sc(C(=O)Nc5cc(C)on5)c(N)c24)CCC3)cc1	73%	15%	2%[12.7 µM]	3%	x	-10%
Fc1ccc(N2CCN(Cc3ccccn3)CC2)cc1	u	50µM*	3.5µM*	11µM*	4%	u
